Assay outcomes: PubChem, several laboratories
Compounds with a hit are over-represented: about 3.8% of the library has one in this group of screens.
Mdm2-MdmX inh = inhibitors of human Mdm2-MdmX association, primary screen, cell-based, luminescence, split luciferase, SaOS-2, uHTS; Protein Mdm4 (Homo sapiens) + E3 ubiquitin-protein ligase Mdm2 (Homo sapiens), …; SaOS-2 split-luciferase Mdm2/MdmX complementation; inhibition, % at 8 µM; 330,000 compounds, 3% hits; AID 485346, 2010;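 active = inhibition of at least 50% at 8 µM in the primary screen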
Target sequence (O15151 whole entry, looked up): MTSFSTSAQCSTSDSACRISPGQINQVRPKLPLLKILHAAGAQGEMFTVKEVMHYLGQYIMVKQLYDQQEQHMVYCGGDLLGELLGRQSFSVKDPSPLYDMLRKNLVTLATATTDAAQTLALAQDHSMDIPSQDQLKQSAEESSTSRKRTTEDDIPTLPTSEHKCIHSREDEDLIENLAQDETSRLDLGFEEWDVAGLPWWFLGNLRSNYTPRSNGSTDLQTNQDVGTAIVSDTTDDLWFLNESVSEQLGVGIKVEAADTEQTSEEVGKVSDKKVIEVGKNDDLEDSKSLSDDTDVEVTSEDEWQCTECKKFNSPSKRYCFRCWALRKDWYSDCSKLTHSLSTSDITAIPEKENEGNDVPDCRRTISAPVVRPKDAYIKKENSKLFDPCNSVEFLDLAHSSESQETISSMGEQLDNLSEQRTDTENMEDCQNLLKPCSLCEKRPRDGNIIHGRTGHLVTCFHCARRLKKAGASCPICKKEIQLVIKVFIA
Target sequence (Q00987 whole entry, looked up): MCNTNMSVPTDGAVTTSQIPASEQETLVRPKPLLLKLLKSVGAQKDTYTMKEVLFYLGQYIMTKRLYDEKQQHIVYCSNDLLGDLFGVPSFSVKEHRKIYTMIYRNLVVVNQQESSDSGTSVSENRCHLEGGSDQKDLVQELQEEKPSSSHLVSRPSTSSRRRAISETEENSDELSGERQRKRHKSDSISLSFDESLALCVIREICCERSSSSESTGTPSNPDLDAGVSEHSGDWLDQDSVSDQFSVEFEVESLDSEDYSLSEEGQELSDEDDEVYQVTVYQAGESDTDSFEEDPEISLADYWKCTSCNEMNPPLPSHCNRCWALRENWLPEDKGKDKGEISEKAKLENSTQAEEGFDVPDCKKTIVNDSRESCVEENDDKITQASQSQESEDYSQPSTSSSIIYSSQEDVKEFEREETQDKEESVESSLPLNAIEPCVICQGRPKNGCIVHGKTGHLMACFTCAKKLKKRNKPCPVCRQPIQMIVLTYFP
Gli-Sufu antag = Gli-Sufu pathway antagonists, primary screen, luciferase luminescence, Sufu-KO-LIGHT cells, uHTS; 340,000 compounds, 0.74% hits; inhibition, % at 5 µM; AID 588413, 2011; Sufu-KO-LIGHT fibroblasts, Gli luciferase reporter luminescence;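 active = inhibition above about 55%, limit read from the data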;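 also: 0% = DMSO-treated cells and 100% = wells with medium but no cells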
697 NFkB inh = inhibitors of PMA/ionomycin-induced NF-kB reporter, 697 cells, primary screen, B-cell NF-kB inhibitor project, cell-based, luminescence, uHTS | inhibition, % at 4 µM | AID 435022, 2010 | 330,000 compounds, 0.33% hits | 697 B-cell NF-kB luciferase reporter, 16 h; in the data active = inhibition above about 35%
Jurkat NFkB inh = inhibitors of induced NF-kB luciferase reporter, primary screen, TCR NF-kB activation inhibitor project, cell-based, luminescence, uHTS. 330,000 compounds, 0.53% hits. Jurkat, PMA/ionomycin-induced NF-kB luciferase reporter. inhibition, % at 4 µM; in the data active = inhibition above about 50%
Shn3 inh set2 = reduction of Shn3 3'UTR firefly luciferase signal, primary screen, Schnurri-3 inhibitor project, cell-based, Clone20 osteoblasts, set 2 | inhibition, % at 12.5 µM | AID 588674, 2011 | Clone20 osteoblast Shn3 3'UTR firefly luciferase, 24 h | 360,000 compounds, 0.52% hits;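 active = mean inhibition of at least 75% with every replicate also reaching 75%; inconclusive = mean inhibition at least 75% but some replicate below; inactive = mean inhibition below 75%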;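 also: 0% = median of neutral control wells and 100% = pilot-screen positive control compound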
Mdm2-MdmX conf = Mdm2-MdmX complex disruptors, retested hits, confirmation, luminescence, single concentration; shares compounds with Mdm2-MdmX inh; Mdm2-MdmX binding, luminescent assay; inhibition, % at 8 µM; 10,000 compounds, 55% hits; in the data active = inhibition above about 40%
Full FLuc ctr = full-length luciferase signal inhibition, confirmation, counter-screen for Mdm2/MdmX interaction inhibitor project, cell-based, single concentration, SaOS-2; shares compounds with Mdm2-MdmX inh; SaOS-2 full-length luciferase counterscreen, luminescence; inhibition, % at 8 µM; 6,200 compounds, 77% hits; AID 504607, 2011;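 active = mean inhibition at 8 µM reaching about 37%, which flags the compound as non-specific, limit read from the data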;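 also: p53-null SaOS-2 cells with luciferase driven by a doxycycline-inducible promoter; compound on cells about two nights before reading with doxycycline added after day one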
Starred values were filed as active, the others as inactive.

Screening Cn1c(=O)oc2cc(S(=O)(=O)N3CCCC(C(=O)NC4CCCc5ccccc54)C3)ccc21 (stereo not given) returned Mdm2-MdmX inh 76.2*, Gli-Sufu antag 1.0, 697 NFkB inh 9.3, Jurkat NFkB inh 11.8, Shn3 inh set2 4.8, Mdm2-MdmX conf 69.8* and Full FLuc ctr 54.4*.
Screening c1cn(CCCNC2CCCCCCC2)cn1 returned Mdm2-MdmX inh 15.3, Gli-Sufu antag -0.3, 697 NFkB inh -8.9 and Jurkat NFkB inh -13.5.
`C#CC[N+]1(CC#Cc2ccccc2)CCCC1` gave Mdm2-MdmX inh 6.6, Gli-Sufu antag 1.1, 697 NFkB inh 6.3, Jurkat NFkB inh -12.5 and Shn3 inh set2 27.9.
For Cc1cc(Nc2nc3ccccc3nc2Cl)n(-c2ccccc2C)n1 the results were Mdm2-MdmX inh 43.9, Gli-Sufu antag -0.7, 697 NFkB inh 0.5, Jurkat NFkB inh -8.8 and Shn3 inh set2 -1.2.
COc1ccc2cc1Oc1ccc(cc1)C[C@H]1c3cc(c(OC)cc3CCN1C)Oc1c(OC)c(OC)cc3c1[C@@H](C2)N(C)CC3 was read as Mdm2-MdmX inh 100.3*, Gli-Sufu antag 11.6, 697 NFkB inh 6.1, Jurkat NFkB inh -2.8, Shn3 inh set2 -5.1, Mdm2-MdmX conf 90.4* and Full FLuc ctr 59.6*.
Screening COc1cc2c(oc(=O)c3cc(C)cc(OC)c32)c2c(C3OC(C)C(O)C(C)(O)C3O)ccc(O)c12 (stereo not given) returned Gli-Sufu antag -0.1 and Shn3 inh set2 8.6.
`Cc1csc2nc(O)c(C(=O)NCCCc3ccccc3)c(=O)n12` gave Mdm2-MdmX inh 61.0*, Gli-Sufu antag -4.6, 697 NFkB inh 12.2, Jurkat NFkB inh 12.4, Shn3 inh set2 -8.2, Mdm2-MdmX conf 70.0* and Full FLuc ctr 21.1.
CCC1=C(c2ccc(OC)cc2)CCC(C(=O)O)C1C (stereo not given) was read as Gli-Sufu antag -18.8 and Shn3 inh set2 3.6.
Screening CC(C)Cc1nc2oc3c(Cl)ncnc3c2c2c1CCC2 returned Mdm2-MdmX inh 100.2*, Gli-Sufu antag 20.5, 697 NFkB inh 17.3, Jurkat NFkB inh 6.5, Shn3 inh set2 -14.4, Mdm2-MdmX conf 69.8* and Full FLuc ctr 51.1*.
For Cc1c(-c2ccccc2)c(-c2ccc(OCCN(C)C)cc2)n2ccccc12 the results were Gli-Sufu antag -16.5 and Shn3 inh set2 -4.0.
Screening FC(F)(F)c1ccccc1Cc1c(C2CCCCC2)nc2c3ccccc3ccn12 returned Shn3 inh set2 -4.7.
CN(C)S(=O)(=O)c1ccc(SCC(=O)Nc2cccc(S(=O)(=O)N3CCCC3)c2)nc1 was read as Gli-Sufu antag -12.4 and Shn3 inh set2 4.5.
`Cc1cccc(/C(N)=N/OC(=O)N2c3ccccc3Sc3ccccc32)c1` gave Mdm2-MdmX inh 64.5*, Gli-Sufu antag -1.9, 697 NFkB inh 6.2, Jurkat NFkB inh 7.1, Shn3 inh set2 14.2 and Mdm2-MdmX conf 0.8.
`CC(C)(C)NC(=O)C(c1ccc(-c2ccccc2)cc1)N(C[C@H]1CC[C@@H]([C@@H]2CC[C@H](CO)O2)O1)C(=O)c1ccc(C(C)(C)C)cc1` (stereo not given in full) gave Mdm2-MdmX inh 67.6*, Gli-Sufu antag 7.5, 697 NFkB inh 12.0, Shn3 inh set2 65.6 and Mdm2-MdmX conf 0.5.
For CCN(CC)CCCNC(=O)c1ccc(S(=O)(=O)Nc2ccc(C)c(C)c2)cc1 the results were Mdm2-MdmX inh 1.5, Gli-Sufu antag 22.9, 697 NFkB inh 2.4, Jurkat NFkB inh -27.3 and Shn3 inh set2 3.3.
For CCCCN(C=O)c1c(CC)nc2c(OCc3ccccc3C)cccn12 the results were Shn3 inh set2 -2.4.
Cc1cc(C(=O)N2CCC2(C)C(=O)NCc2cccc3ccccc23)nn1C (stereo not given) was read as Shn3 inh set2 13.1.
For COc1cc(/C=C2\SC(=Nc3ccccc3OC)NC2=O)ccc1O the results were Mdm2-MdmX inh 41.5, Gli-Sufu antag 5.3, 697 NFkB inh 4.5, Jurkat NFkB inh -5.5 and Shn3 inh set2 -10.9.
`CCCCC1CCC(C(=O)N(CCC(C)C)c2c(N)n(CCCC)c(=O)[nH]c2=O)CC1` (stereo not given) gave Shn3 inh set2 -0.2.
`C#Cc1ccc([C@@H]2C=C(C(=O)NCc3ccccc3)O[C@H](OCCCCO)C2)cc1` gave Mdm2-MdmX inh 5.1, Gli-Sufu antag 4.3, 697 NFkB inh -6.2, Jurkat NFkB inh -1.2 and Shn3 inh set2 -6.0.
For Nc1ccc(NC(=O)c2ccccc2)c2c1C(=O)c1ccccc1C2=O the results were Mdm2-MdmX inh 51.6*, Gli-Sufu antag -1.2, 697 NFkB inh -12.0, Jurkat NFkB inh 41.1, Shn3 inh set2 35.1, Mdm2-MdmX conf 52.5* and Full FLuc ctr 71.7*.
For COc1ccccc1N1CC(C(=O)Nc2nnc(SCC(=O)N3CCOCC3)s2)CC1=O (stereo not given) the results were Mdm2-MdmX inh 13.2, Gli-Sufu antag 8.4, 697 NFkB inh -0.3, Jurkat NFkB inh 4.2 and Shn3 inh set2 -76.9.
Screening CN(C)CCCN(C(=O)c1ccc2c(c1)CCCC2)c1nc2cc3c(cc2s1)OCO3 returned Mdm2-MdmX inh 64.1*, Gli-Sufu antag 23.7, 697 NFkB inh -9.0, Jurkat NFkB inh 0.5, Shn3 inh set2 -3.4, Mdm2-MdmX conf 48.8* and Full FLuc ctr 56.1*.
`COc1ccc(C(=O)O/N=C(\N)c2ccccn2)c(OC)c1` gave Mdm2-MdmX inh 69.4*, Gli-Sufu antag -42.6, 697 NFkB inh -230.5, Jurkat NFkB inh -25.8, Shn3 inh set2 24.5 and Mdm2-MdmX conf 37.7.
CCOC(=O)/C=c1\s/c(=C\c2ccc3cc(OC)ccc3c2)c(=O)n1CC(=O)NCC1CCCO1 (stereo not given) was read as Mdm2-MdmX inh 74.5*, Gli-Sufu antag -4.6, 697 NFkB inh -12.4, Jurkat NFkB inh -12.0, Shn3 inh set2 2.7 and Mdm2-MdmX conf -3.8.
